Results on ten molecules are retold here after paper PMC5540273 (PLoS ONE, 2017).

“And” between values parts separate entries of the source, which are not always exact repeats. Identical values can stand only once. Like-named read-outs stand apart in the source and are kept apart here.

Among the test systems are MAP4K3; MAP4K4; MAP4K5; MAPKAPK2; MAPKAPK5; MARK1; MARK2; MARK3; MARK4; MAST1; MELK; MERTK; MET.
What all share (conditions): concentration: 1 μM, replicates: in singlicate, n = 1
Another assay deals with T1, MEK1.
T1 construct: gene MAP2K1

A further assay concerns T2, MEK2.
T2 construct: gene MAP2K2

For a further assay, the system named is T3, MEK3.
T3 construct: gene MAP2K3

The test system of a further assay is T4, MEK4.
T4 construct: gene MAP2K4

The subject of another assay is T5, MEK5.
T5 construct: gene MAP2K5

The test system of a further assay is T6, MEK6.
T6 construct: gene MAP2K6

For a further assay, the system named is T7, MINK.
T7 construct: gene MINK1
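Further: KINOMEscan kinase panel screen.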

For the molecule `Cn1ccc2ncnc(Oc3ccc(NC(=O)Nc4ccncc4)c(Cl)c3)c21`, the “%Inh” value in the assay with MAP4K3, in the assay with MAP4K4, in the assay with MAP4K5, with MAPKAPK2, in the assay on MAPKAPK5 and with MARK1 was 0% in each case. Further, the “%Inh” value in the assay on MARK2 is reported as 11%; in the assay on MARK3, 2%; in the assay on MARK4 it was 0%; with MAST1 it was 2%; in the assay on MEK1, 40%; in the assay with MEK2, 32%. Besides, the “%Inh” value turned out to be 0% with MEK3; 0% in the assay with MEK4; 4% in the assay with MEK5; 0% in the assay on MEK6; 0% in the assay on MELK; 0% with MERTK. Also, the “%Inh” value with MET and in the assay with MINK was 0% each time.
As to `Nc1nccc(-c2c(-c3ccc(F)cc3)ncn2C2CCN(CC(F)(F)F)CC2)n1` [SB-236560], the “%Inh” value in the assay with MAP4K3, with MAP4K4, in the assay on MAP4K5, in the assay with MAPKAPK2, in the assay on MAPKAPK5 and in the assay on MARK1 was 0% throughout. Further, the “%Inh” value in the assay on MARK2 worked out at 0%; in the assay with MARK3, 0%; with MARK4, 4%; with MAST1 it was 40%; in the assay with MEK1, 0%; in the assay with MEK2, 0%. Besides, the “%Inh” value in the assay on MEK3 was 30%; in the assay on MEK4, 0%; in the assay on MEK5, 10%; in the assay with MEK6 it was 0%; with MELK, 0%; in the assay with MERTK it was 9%. For the same molecule, the entries for the “%Inh” value in the assay with MET and in the assay with MINK were 0% and 43%, respectively.
In the case of `Fc1ccc(-c2nn3c(OCC(F)(F)F)cccc3c2-c2ccncc2)cc1` [GW514784], the “%Inh” value in the assay with MAP4K3, with MAP4K4, in the assay with MAP4K5, in the assay on MAPKAPK2, with MAPKAPK5 and in the assay with MARK1 was 0% each time. Also, the “%Inh” value in the assay with MARK2 is recorded as 0%; with MARK3, 0%; in the assay on MARK4 it was 0%; with MAST1 it was 48%; with MEK1 it was 0%; with MEK2, 0%. The “%Inh” value with MEK3 turned out to be 0%; in the assay with MEK4, 0%; with MEK5, 20%; with MEK6, 1%; in the assay on MELK, 3%; with MERTK, 0%. Also, the “%Inh” value with MET is given as 0%; with MINK, 35%.
On to `O=C(NCCNc1ccnc(Nc2ccc(F)cc2)n1)Nc1ccccc1F` [GSK1379880], for which the “%Inh” value stood at 0% in the assay on MAP4K3; 0% with MAP4K4; 0% in the assay on MAP4K5; 12% in the assay with MAPKAPK2; 0% with MAPKAPK5; 0% with MARK1. For the same molecule, the “%Inh” value in the assay on MARK2, with MARK3, in the assay on MARK4, in the assay with MAST1, with MEK1 and in the assay with MEK2 was 0% each time. The “%Inh” value is given as 0% with MEK3; 26% in the assay with MEK4; 30% in the assay on MEK5; 0% with MEK6; 0% with MELK; 7% in the assay with MERTK. Moreover, the “%Inh” value in the assay with MET and in the assay on MINK was 0% each time.
`O=C(Nc1n[nH]c2cc(-c3cccc(F)c3)ccc12)C1CC1` [SB-735464]: the “%Inh” value is given as 0% in the assay on MAP4K3; 42% in the assay with MAP4K4; 6% in the assay with MAP4K5; 0% in the assay with MAPKAPK2; 21% with MAPKAPK5; 9% with MARK1. For the same molecule, the “%Inh” value in the assay on MARK2 worked out at 25%; with MARK3, 0%; in the assay on MARK4, 5%; in the assay with MAST1 it was 34%; with MEK1, 8%; in the assay with MEK2, 10%. The “%Inh” value in the assay with MEK3 was found to be 8%; with MEK4, 4%; in the assay with MEK5, 31%; with MEK6 it was 0%; in the assay with MELK, 0%; in the assay on MERTK it was 23%. The “%Inh” value in the assay with MET worked out at 0%; in the assay with MINK it was 61%.
Turning to `O=c1cc(N2CCOCC2)nc2n(Cc3cccc(C(F)(F)F)c3)ccn12` [GSK2297543], the “%Inh” value in the assay on MAP4K3 turned out to be 0%; with MAP4K4, 0%; in the assay with MAP4K5, 0%; with MAPKAPK2, 0%; with MAPKAPK5, 0%; in the assay with MARK1, 1%. Besides, the “%Inh” value turned out to be 0% in the assay with MARK2; 0% in the assay with MARK3; 12% in the assay with MARK4; 9% in the assay on MAST1; 0% with MEK1; 0% with MEK2. The “%Inh” value stood at 0% in the assay with MEK3; 31% with MEK4; 0% in the assay with MEK5; 0% in the assay with MEK6; 4% in the assay with MELK; 0% in the assay on MERTK. For the same molecule, the “%Inh” value in the assay on MET and in the assay with MINK was 0% each time.
In the case of `CC(C)(CN)c1nc(-c2ccc(Cl)c(O)c2)c(-c2ccncc2)[nH]1.O=C(O)C(F)(F)F` [SB-477794], the “%Inh” value in the assay with MAP4K3 is 0%; with MAP4K4 (1 µM), 81% and 83%; with MAP4K5 (1 µM), 17% and 26%; in the assay on MAPKAPK2 (1 µM), 13% and 0%; with MAPKAPK5 it was 0%; with MARK1 (1 µM) it was 0% and 4%. In addition, the “%Inh” value is 0% and 22% with MARK2 (1 µM); 0% and 6% with MARK3 (1 µM); 0% and 13% with MARK4 (1 µM); 0% and 45% with MAST1 (1 µM); 14% and 2% in the assay with MEK1 (1 µM); 20% in the assay with MEK2. Besides, the “%Inh” value was 0% in the assay with MEK3; 0% and 8% in the assay on MEK4 (1 µM); 99.5% with MEK5; 0% and 100% with MEK6 (1 µM); 25% and 51% in the assay with MELK (1 µM); 32% and 45% in the assay on MERTK (1 µM). The “%Inh” value with MET (1 µM) was 0% and 12%; in the assay with MINK (1 µM), 91.7% and 93.9%.
For `Cl.Cl.Cl.Fc1ccc(-c2ncn(C3CCNCC3)c2-c2ccnc(Nc3ccccc3)n2)cc1` [SB-238039], the “%Inh” value in the assay with MAP4K3 (1 µM) is 41% and 5%; in the assay with MAP4K4 (1 µM), 74% and 60%; with MAP4K5 (1 µM), 94.1% and 85%; in the assay on MAPKAPK2 (1 µM), 2% and 33%; with MAPKAPK5 (1 µM), 0% and 9%; in the assay on MARK1 (1 µM), 13% and 10%. In addition, the “%Inh” value with MARK2 (1 µM) was 43% and 42%; in the assay with MARK3 (1 µM) it was 10% and 0%; with MARK4 (1 µM), 27% and 11%; with MAST1 (1 µM) it was 52% and 37%; in the assay with MEK1 (1 µM), 36% and 3%; in the assay with MEK2 (1 µM) it was 58% and 26%. The “%Inh” value was 45% and 44% with MEK3 (1 µM); 31% and 6% in the assay on MEK4 (1 µM); 47% and 18% with MEK5 (1 µM); 59% and 42% with MEK6 (1 µM); 51% and 31% in the assay on MELK (1 µM); 15% and 0% in the assay with MERTK (1 µM). The “%Inh” value in the assay on MET (1 µM) was 8% and 0%; in the assay with MINK (1 µM) it was 89% and 88%.
Take `O=C(NCCNc1ccnc(Nc2ccc(F)cc2)n1)c1cc2ccccc2s1` [GSK1379874]: the “%Inh” value in the assay with MAP4K3 worked out at 0%; in the assay with MAP4K4, 0%; with MAP4K5, 3%; in the assay with MAPKAPK2, 0%; with MAPKAPK5 it was 0%; in the assay on MARK1, 0%. Also, the “%Inh” value in the assay on MARK2, in the assay with MARK3, in the assay on MARK4, with MAST1, in the assay on MEK1 and with MEK2 was 0% each time. The “%Inh” value was found to be 41% in the assay on MEK3; 29% in the assay on MEK4; 22% in the assay on MEK5; 0% with MEK6; 0% in the assay on MELK; 0% with MERTK. For the same molecule, the “%Inh” value in the assay with MET is 0%; with MINK, 7%.
Consider `CN(C1=C(c2ccccc2)C(=O)NC1=O)c1ccccc1` [SB-334860], for which the “%Inh” value with MAP4K3 amounted to 8%; in the assay on MAP4K4 it was 16%; with MAP4K5 it was 9%; in the assay on MAPKAPK2 it was 8%; in the assay with MAPKAPK5, 0%; in the assay on MARK1, 0%. Besides, the “%Inh” value in the assay on MARK2 amounted to 3%; in the assay with MARK3 it was 0%; with MARK4 it was 0%; in the assay with MAST1 it was 0%; with MEK1 it was 0%; with MEK2, 0%. Besides, the “%Inh” value in the assay with MEK3 was found to be 7%; with MEK4 it was 14%; in the assay with MEK5 it was 34%; in the assay on MEK6 it was 0%; in the assay with MELK, 24%; with MERTK, 0%. Further, the figures for the “%Inh” value in the assay with MET and in the assay with MINK were 0% and 23%, respectively.
